Outcome and AC50 data for 28 compounds are collected here from PubChem BioAssay (EPA / NIEHS).

Molecules are shown by their SMILES. Activity calls are given as the source filed them. How the source made its calls: active means hit-call score of the fitted dose curve at least 0.9, where 1 is the maximum; inactive means score below 0.9.

Chain of Estrogen receptor (Homo sapiens) (P03372 whole entry, looked up): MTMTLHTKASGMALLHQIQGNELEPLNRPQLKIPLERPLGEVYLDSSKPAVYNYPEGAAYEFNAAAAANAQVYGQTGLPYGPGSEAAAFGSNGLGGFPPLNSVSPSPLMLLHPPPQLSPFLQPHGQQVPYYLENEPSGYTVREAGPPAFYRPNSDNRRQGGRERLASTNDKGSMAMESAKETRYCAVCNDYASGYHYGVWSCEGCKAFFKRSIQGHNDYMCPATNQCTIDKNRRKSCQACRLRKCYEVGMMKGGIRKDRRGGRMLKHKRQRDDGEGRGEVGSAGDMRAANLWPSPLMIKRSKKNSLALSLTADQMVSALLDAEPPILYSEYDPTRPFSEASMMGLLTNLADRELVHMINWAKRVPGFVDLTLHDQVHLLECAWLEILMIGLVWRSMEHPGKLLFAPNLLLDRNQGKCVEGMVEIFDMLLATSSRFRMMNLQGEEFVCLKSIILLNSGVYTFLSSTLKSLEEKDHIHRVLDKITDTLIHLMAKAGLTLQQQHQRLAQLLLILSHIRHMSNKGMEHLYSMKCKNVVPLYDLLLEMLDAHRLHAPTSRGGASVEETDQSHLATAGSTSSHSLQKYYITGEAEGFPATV

The experiment concerns the target Estrogen receptor (Homo sapiens) (UniProt P03372). Nature of the experiment: CCTE_Deisenroth_AIME_384WELL_LUC_Shift: CCTE's 384-well Estrogen Receptor Transactivation Assay with AIME metabolic competence data shift (ERTA luciferase; difference in metabolism positive and negative), Deisenroth Lab (AID 2284041).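 Further: shift is response with S9 minus without S9 so positive means metabolism raised ER signal.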 Here is the method: CCTE_Deisenroth_AIME_384WELL (AIME metabolism assay) is a cell-based, single-readout assay that uses VM7Luc4E2, a human mammary gland/breast cell line, with measurements taken at 24 hour after chemical dosing in a 384-well plate.CCTE_Deisenroth_AIME_384WELL_LUC_Shift is one of two analysis components calculated from the CCTE_Deisenroth_AIME_384WELL assay. […] AIME is optimized to impart phase I hepatic metabolism using phenobarbital/beta-naphthoflavone induced hepatic S9 from male Sprague Dawley rats. Parent chemicals are incubated for 2 hours in the AIME assay prior to transfer to the VM7Luc ERTA assay plate. […] The metabolic curve shift response is defined as the pairwise difference between the positive (AEID 2488) and negative (AEID 2490) normalized response values at each concentration for a given chemical across replicate experiments. The pairwise differences form the basis for a concentration-response curve. Standard curve fit analysis identfiied chemicals where the calculated shift was greater than the shift-derived baseline cutoff. A positive hit designation in this endpoint indicates a significant shift trend in the positive direction for bioactivation.
The AIME procedure consists of a preparative "pre-stamping" step using a barium chloride/poly-L-lysine (PLL) solution followed by "stamping" the lid in alginate-hepatic S9 (metabolism positive) or alginate-water (metabolism negative) to form microspheres. Once stamping is completed, the AIME lids are placed in duplicate microplates (metabolism positive or negative) containing chemical solutions and incubated for two hours to facilitate metabolic reactions. The conditioned medium, containing parent chemical or metabolites, is then transferred to the cell-based VM7Luc Estrogen Receptor Transactivation Assay (ERTA) for 24 hours. A typical experimental design tests a 10-point concentration series (0.002 - 200 uM) for 8 compounds (96-well format)1 or 32 compounds (384-well format)2 in single technical replicate. AIME assay controls include trans-stilbene (bioactivated control) and ethylparaben (bioinactivated control). ERTA assay plate controls include 17-beta estradiol (positive control) and DMSO (solvent control). Experiments typically comprise a minimum of four experimental replicates (n=4).
Regarding `COP(=O)(OC)O/C(=C\Cl)c1cc(Cl)c(Cl)cc1Cl`, the result was inactive.
As to `CC(C)(c1ccccc1)c1ccc(O)c(C(C)(C)c2ccccc2)c1`, the outcome was inactive.
As to `COc1ccc(C=O)cc1`, the outcome was inactive.
In the case of `ClC(Cl)=C(Cl)C(Cl)=C(Cl)Cl`, the outcome was inactive.
Consider `CC(C)(C)c1cc(O)ccc1O`, for which the concentration at half-maximal activity (AC50) was 30.7 µM (active).
Consider `C=C(C)C#N`, for which the result was inactive.
Take `CC1(C)CCC(Cc2ccc(Cl)cc2)C1(O)Cn1cncn1` (stereo not drawn): the result was inactive.
As for `O=C(NCO)NCO`, the outcome was inactive.
The same measure, in the same setting: the entry for `O=C1C(Cl)=C(Cl)C(=O)c2ccccc21` is “inactive”.
Take `OCC(O)CCl` (stereo not drawn): the half-maximal activity concentration (AC50) is 0.00281 µM (active).
Take `Cc1ccc(N)cc1Cl`: the outcome was inactive.
In the case of `CCOC(=O)Nc1cccc(OC(=O)Nc2ccccc2)c1`, the result was inactive.
With `CC(=O)C=C(C)C`, the outcome was inactive.
Same read-out and setting: the result for `NNC(=S)NN` reads “inactive”.
On to `O=C1CCCN1`, for which the outcome was inactive.
On to `CNC(=O)O/N=C/C(C)(C)S(C)=O` (stereo not drawn), for which the outcome was inactive.
Same read-out and setting: the result for `CC(=O)c1cc(C(C)(C)C)cc2c1CCC2(C)C` reads “inactive”; that for `COP(=O)(OC)OC`, “inactive”; that for `CC(=O)[O][Hg][c]1ccccc1`, “inactive”.
Take `CCCCCCCCSC(=O)Oc1cc(Cl)nnc1-c1ccccc1`: the outcome was inactive.
On to `CCOP(=S)(OCC)SCSP(=S)(OCC)OCC`, for which the result was inactive.
Take `[O-][Cl+2]([O-])O`: the outcome was inactive.
As to `NC(=O)O`, the result was inactive.
On to `O=C(Cc1ccccc1)c1ccccc1`, for which the result was inactive.
`CCC(C)(C)c1ccc(O)c(C(C)(C)CC)c1`: the result was inactive.
Regarding `O=S(=O)(c1ccc(Cl)cc1)c1ccc(Cl)cc1`, the result was inactive.
Turning to `CNC`, the outcome was inactive.
Consider `c1cc[c]([Hg][c]2ccccc2)cc1`, for which the AC50 is 0.365 µM (active).

For orientation: AC50 means the concentration at which the activity in the assay is half-maximal.
